# Source: PubChem (National Center for Advancing Translational Sciences (NCATS))
# Hits are enriched below; roughly 4.7% of the tested compounds scored in any of these assays.
# D1 agonist: activates the human D1 dopamine receptor; hit rate 1% among 360,000; HEK293 T-REx D1 cells, calcium flux, agonist mode; activation, % at 2 µM; P21728
# Target sequence (P21728 whole entry, looked up): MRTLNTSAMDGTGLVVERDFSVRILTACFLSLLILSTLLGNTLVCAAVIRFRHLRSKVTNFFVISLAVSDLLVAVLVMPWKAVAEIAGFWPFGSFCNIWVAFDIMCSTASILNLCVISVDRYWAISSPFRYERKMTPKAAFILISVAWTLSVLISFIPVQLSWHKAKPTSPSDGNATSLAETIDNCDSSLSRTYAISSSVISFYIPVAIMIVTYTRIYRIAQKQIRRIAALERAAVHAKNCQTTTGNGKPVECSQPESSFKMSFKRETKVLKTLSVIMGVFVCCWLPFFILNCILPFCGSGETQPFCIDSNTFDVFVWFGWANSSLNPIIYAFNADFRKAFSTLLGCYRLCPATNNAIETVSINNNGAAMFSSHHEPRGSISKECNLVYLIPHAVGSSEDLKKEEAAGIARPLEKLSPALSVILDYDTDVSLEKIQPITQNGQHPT
#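 Agonism was scored from calcium flux recorded over 180 s (1 read/s) after pintool compound addition, following a 10-cycle baseline. Cells were inducible force-coupled HEK293 TREx D1, plated overnight at 30 C and loaded with no-wash calcium dye.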
# D1 PAM: human D1 dopamine receptor positive modulation | hit rate 0.036% among 360,000 | P21728 | HEK293 TREx D1 cells, calcium flux, dopamine EC20 potentiation | AID 504651 | potentiation, % at 10 µM; in the data active means potentiation above about 30%
# TRHR agonist: TRH receptor (human) agonism; P34981; TRHR cells, calcium flux fluo-8, FDSS agonist mode; activation, % at 2 µM; hit rate 0.18% among 360,000; AID 493084
#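 TRHR-expressing cells loaded with fluo-8 calcium dye; 23 nL library compound pin-transferred, kinetic FDSS fluorescence (Ex 480/Em 530) recorded about 180 s for agonist-induced calcium release, before a 10 nM TRH EC20 addition for potentiator mode.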
# TRHR enhancer: allosteric enhancers of human TRH receptor; TRHR cells, fluo-8 calcium fluorescence, EC20 TRH enhancement; enhancement, % at 2 µM; hit rate 0.66% among 360,000; AID 493056; in the data active means enhancement above about 30%
#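 Enhancer read-out: after compound pinning and an initial kinetic agonist-mode read, an EC20 of TRH (10 nM final) was injected and fluo-8 calcium signal (Ex 480/Em 530) followed at 1 s/cycle for 100 cycles in TRHR-expressing cells.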
# D1 antagonist: human D1 dopamine receptor antagonism; P21728; HEK293 TREx D1 cells, calcium flux, dopamine EC80; active compounds read low; activity change, negative = inhibition, % at 10 µM; hit rate 3.2% among 360,000; in the data active means activity change below about -30%
#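 Compound effects on dopamine-evoked calcium signalling were measured in tetracycline-induced HEK293 Trex D1 cells. Dopamine at EC80 followed a 180 s compound pre-read, and fluorescence was tracked kinetically for 180 s more.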
# Hits are given with their value; . = inactive; / = no result given. Unless noted, no stated cut-off is given here; in the data, active means activation above about 30%; inactive means the rest.
SMILES,D1 agonist,D1 PAM,TRHR agonist,TRHR enhancer,D1 antagonist
COc1ccc(-c2nc(=S)c3ccc4ccccc4c3[nH]2)cc1,.,.,.,.,-68.2
Cc1oc2ncn(C)c(=O)c2c1C(=O)Nc1ccccn1,.,.,.,.,.
CNc1ncnc2sc(-c3ccccc3)cc12,.,.,.,.,-37.6
Cc1ccc2c(=O)cc(C(=O)Nc3ccc(S(=O)(=O)N(C)Cc4ccccc4)cc3)oc2c1,.,.,.,.,.
CC(=O)Nc1ccc(NS(=O)(=O)c2ccc3c(c2)CC(C)N3C(=O)C2CCC2)cc1 (centres undefined),.,.,.,46,.
COC(=O)NC1c2ccccc2Oc2ccccc21,75,.,.,.,.
CCc1ccc(S(=O)(=O)Nc2cccc(-c3ccc(N4CCC(C)CC4)nn3)c2)s1,.,.,.,.,.
C/C(=C\COc1cc(=O)[nH]c2ccccc12)CCC(O)C(C)(C)O (centres undefined),.,.,.,32.1,.
CCOc1cccc2cc(-c3nc4sc(C(=O)Nc5ccc(C)cc5)c(C)c4c(=O)[nH]3)c(=O)oc12,.,.,.,.,.
O=C(CCC1CCN(C(=O)c2ccco2)CC1)NCc1ccc(F)cc1,.,.,.,.,-50
CCNC(=O)COc1ccc(Br)cc1Cl,.,.,.,.,.
COc1ccc(NC(=O)c2ccc(NC3CC(=O)N(c4ccc(C)cc4C)C3=O)cc2)cc1 (centres undefined),.,.,.,.,-31
O=[N+]([O-])c1cccc(P(=O)(O)c2cccc([N+](=O)[O-])c2)c1,.,.,.,31,.
O=C(Nc1ccc(F)cc1)C1CCN(S(=O)(=O)c2cccs2)CC1,.,.,.,.,-40
CCOc1ccc(/C=C2/SC(=O)NC2=S)cc1,.,.,.,.,.
Cc1nc(N2CCOCC2)c(C#N)c(C)c1Br,.,.,.,.,.
CC1CCN(c2oc(-c3cccs3)nc2S(=O)(=O)c2ccc(Cl)cc2)CC1,.,.,.,.,.
COc1ccc(CNCc2c(C(=O)O)c(C)n(Cc3ccccc3C)c2C)cc1OC,.,.,.,.,.
CC1CCC(NC(=O)CN(C)S(=O)(=O)c2ccc3c(c2)CCC(=O)N3)CC1 (centres undefined),.,.,.,.,-30.5
CC1=CC=CC2=NC(=O)CC(C)(C(=O)N(CC(=O)NC3CCCC3)c3ccc(F)cc3)N12 (centres undefined),.,.,.,.,-34
COc1cc(NC(=O)c2cc3c(=O)n(Cc4ccco4)ccc3nc2C)cc(OC)c1OC,.,.,.,.,.
CCCc1cc(F)c(S(=O)(=O)N2CCN(S(=O)(=O)c3ccc4c(c3)OCCO4)CC2)cc1F,.,.,.,.,.
CCOc1cc(C=O)ccc1OCCSc1ccc(Cl)cc1,.,.,.,.,-37
Cn1c(SCc2ccccc2)nc2c1c(=O)[nH]c(=O)n2C,.,.,.,.,-35
Cc1cccc(-c2nc(C#N)c(NCc3ccco3)o2)c1,.,.,.,.,-31.0
SMILES,D1 agonist,D1 PAM,TRHR agonist,TRHR enhancer,D1 antagonist
O=c1cc(N2CCOCC2)c2ccccc2o1,.,.,.,.,.
CSc1nc(SCC(N)=O)c2c3c(sc2n1)CN(C)CC3,.,.,.,.,.
Cc1ccc(C(=O)CSc2nc3cccnc3n2C)cc1,.,.,.,.,-37
COc1cc(C(=O)N2CCN(C(=O)C3CC3)CC2)cc(OC)c1OC,.,.,.,.,-42
Cc1cccc2cc3c(N)c(C(=O)N4CCOCC4)sc3nc12,49,.,.,.,.
O=C(NC1CC2CCC(C1)N2Cc1ccccc1)c1cccc(F)c1 (centres undefined),.,.,.,.,-50.3
COc1ccccc1-c1c(C)nn2c(C)cc(C)nc12,.,.,.,.,-36
O=C(CSc1nccn1Cc1ccco1)Nc1ccc(OC(F)(F)F)cc1,.,.,.,.,.
Cc1ccccc1-c1nc(CS(=O)(=O)CC(=O)N2CCCCC2)c(C)o1,.,.,.,33,.
